Source: PubChem (National Center for Advancing Translational Sciences (NCATS))
This is a sample that favours compounds with a hit; in the whole collection about 3.3% have one here.
NS1 function inh: influenza NS1 inhibition; Potency, µM (doses to about 46.1 µM); AID 2326; actives 0.4% (n = 270,000); calls by dose curve; note: actives are rising curves; nearly all actives have a fitted effect of over 50% in size
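Read-out: OD600 growth recovery of NS1-expressing budding yeast. Cells grown overnight at 30C in -URA glucose medium, washed, resuspended and diluted 1:100 in 2% galactose assay medium, pH 6.0. Same strain lacking NS1 served as positive control.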
RE007 growth inh: less growth of the S. pombe RE007 Vpr strain; S. pombe RE007 Vpr strain, BacTiter-Glo ATP luminescence, 24 h; Potency, µM (series often up to 92.2 µM), actives largely listed as inhibitors; actives 0.21% (n = 360,000); active = well fitted falling curve with a large enough effect; inconclusive = small, poorly fitted or top-dose-only effect; inactive = no such curve, though single readings can be large or run the other way; note: nearly all actives have a fitted effect of over 50% in size
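Fission yeast strain RE007, carrying one chromosomally integrated HIV-1 vpr copy, was seeded at OD 0.01 in PMG+AL medium with 23 nL pinned compound. After 24 h at 30 °C and 99% humidity, viability was read by BacTiter-Glo luminescence.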
LmPK inhibitor: blocks Leishmania mexicana pyruvate kinase activity | purified LmPK, Kinase-Glo ATP luminescence, 1 h | actives 0.37% (n = 290,000) | AID 1721 | Q27686 | Potency, µM (doses to about 57.5 µM), most hits filed as inhibitors
Target sequence (Q27686 whole entry, looked up): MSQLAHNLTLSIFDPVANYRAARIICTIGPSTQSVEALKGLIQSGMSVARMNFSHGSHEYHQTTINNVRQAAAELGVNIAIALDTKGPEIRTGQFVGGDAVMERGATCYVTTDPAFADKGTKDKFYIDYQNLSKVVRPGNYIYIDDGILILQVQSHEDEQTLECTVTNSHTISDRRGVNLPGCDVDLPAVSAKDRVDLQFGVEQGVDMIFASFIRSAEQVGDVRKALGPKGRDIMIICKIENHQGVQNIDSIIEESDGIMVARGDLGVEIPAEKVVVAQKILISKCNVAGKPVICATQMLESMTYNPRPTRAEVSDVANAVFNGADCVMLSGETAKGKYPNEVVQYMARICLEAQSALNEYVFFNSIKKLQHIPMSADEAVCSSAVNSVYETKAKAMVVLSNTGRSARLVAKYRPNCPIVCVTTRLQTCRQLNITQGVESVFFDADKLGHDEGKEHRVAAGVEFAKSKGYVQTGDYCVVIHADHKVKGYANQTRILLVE
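qHTS format; LmPK 0.1 nM; substrates PEP 0.5 mM and ADP 0.1 mM. One-hour room-temperature incubation, then coupled luciferase luminescence; 0.5 nM enzyme wells mark activation.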
SARS PLpro yeast: inhibitors of SARS-CoV papain-like protease in yeast. S. cerevisiae expressing SARS-CoV PLpro, growth rescue. Potency, µM (series often up to 32.9 µM), usual class: activators. actives 0.19% (n = 330,000). AID 485353; calls by dose curve; note: nearly all actives have a fitted effect of over 55% in size
TbPYK inhibitor: inhibitors of Trypanosoma brucei pyruvate kinase | AID 624173 | actives 0.12% (n = 410,000) | Potency, µM (series often up to 76.8 µM), hits mostly inhibitors | Q57TT1 | TbPYK enzyme, Kinase-Glo Plus ATP luminescence, 45 min; note: nearly all actives have a fitted effect of over 50% in size
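Glycolytic pyruvate kinase of T. brucei was incubated with substrate, test compound and 130 uM ADP for 45 minutes at room temperature. Luminescent Kinase-Glo Plus signal was measured after 10 minutes.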
Sm TGR inh: inhibitors of Schistosoma mansoni thioredoxin glutathione reductase | Q962Y6 | purified TGR, DTNB reduction, TNB absorbance 405 nm | Potency, µM (highest dose often 114 µM), actives largely listed as inhibitors | actives 3% (n = 360,000); note: nearly all actives have a fitted effect of over 60% in size
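First, TGR (20 nM dispensed) and NADPH were mixed with compound. Second, a 15 min room-temperature incubation followed. Third, further NADPH and then DTNB were added to start the reaction. Finally, TNB absorbance was monitored kinetically.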
A number is an active result; [ ] = dose if it differs, or a comment. Unless noted, calls come from the whole dose curve; as a rule, active = well fitted curve in the direction sought with a large enough effect; inconclusive = small, poorly fitted or top-dose-only effect, or another doubt; inactive = no such curve, though single readings can be large; an effect the other way counts as inactive or inconclusive.

Screening Cc1cccc(C(=O)Oc2csc(=S)n2C(=O)c2cccc(C)c2)c1 returned NS1 function inh inactive, RE007 growth inh inactive, LmPK inhibitor inactive, SARS PLpro yeast inactive, TbPYK inhibitor 28µM and Sm TGR inh inactive.
`CCCCn1c(-c2csc3c2CCC(C)C3)n[nH]c1=S` (stereo not drawn) gave NS1 function inh inactive, RE007 growth inh inactive, LmPK inhibitor 18µM, SARS PLpro yeast inactive, TbPYK inhibitor inconclusive and Sm TGR inh inactive.
For CN(C(=O)c1ccccc1C(=O)O)C1CC(C)(C)NC(C)(C)C1 the results were NS1 function inh inactive.
Cc1cccc2cc(/C=C/C(=O)c3ccco3)c(Cl)nc12 was read as NS1 function inh inactive, RE007 growth inh inactive, LmPK inhibitor inactive, SARS PLpro yeast inactive, TbPYK inhibitor inactive and Sm TGR inh 7.9µM.
For CC(C)NC(=O)COC(=O)/C=C/c1ccco1 the results were NS1 function inh inactive, RE007 growth inh inactive, LmPK inhibitor inactive, SARS PLpro yeast inactive, TbPYK inhibitor inactive and Sm TGR inh 50µM.
Screening Cc1ccc(C(=O)N2CCN(Cc3ccccc3)CC2)o1 returned NS1 function inh inactive, RE007 growth inh inactive, LmPK inhibitor inactive, SARS PLpro yeast inactive, TbPYK inhibitor inactive and Sm TGR inh inactive.
`COc1ccccc1NC(=O)N(Cc1ccco1)Cc1cc2c(C)ccc(C)c2[nH]c1=O` gave NS1 function inh inactive, RE007 growth inh inactive, LmPK inhibitor inactive, SARS PLpro yeast inactive, TbPYK inhibitor inactive and Sm TGR inh 32µM.
`FC(F)(F)c1ccc(Cl)c(Nc2nnc(-c3ccncc3)s2)c1` gave RE007 growth inh inactive and TbPYK inhibitor inactive.
CN1CCN(c2ccc(S(=O)(=O)N3CCOCC3)cc2NC(=O)COc2ccc(F)cc2Cl)CC1 was read as NS1 function inh inactive, RE007 growth inh inactive, LmPK inhibitor inactive, SARS PLpro yeast inactive, TbPYK inhibitor inactive and Sm TGR inh inactive.
Screening N#Cc1c(N)sc(=S)c2c1CCCCC2 returned NS1 function inh inconclusive, RE007 growth inh inactive, LmPK inhibitor inactive, SARS PLpro yeast inactive, TbPYK inhibitor inconclusive and Sm TGR inh 7.94µM.
Screening Cn1nnc2c(NCCc3ccccc3)ncnc21 returned TbPYK inhibitor inactive and Sm TGR inh inactive.
`Cc1cc(C)c2cc(CN(Cc3ccco3)C(=S)NCC3CCCO3)c(=O)[nH]c2c1` (stereo not drawn) gave NS1 function inh inactive, RE007 growth inh inactive, LmPK inhibitor inactive, SARS PLpro yeast inactive, TbPYK inhibitor inactive and Sm TGR inh 25µM.
`CCCCNC(=O)c1ccc(Cn2c(=S)[nH]c3c([nH]c4ccc(OC)cc43)c2=O)cc1` gave NS1 function inh inactive, RE007 growth inh inactive, LmPK inhibitor inactive, SARS PLpro yeast inactive, TbPYK inhibitor inconclusive and Sm TGR inh inactive.
Screening Cc1ccc2cc(C3CC(c4ccco4)=NN3S(=O)(=O)c3ccccc3)c(Cl)nc2c1 (stereo not drawn) returned NS1 function inh inconclusive, RE007 growth inh inactive, LmPK inhibitor inactive, SARS PLpro yeast inactive, TbPYK inhibitor inactive and Sm TGR inh inactive.
Screening Cc1ccc2[nH]cc(C(=O)CN3CCN(C)CC3)c2c1 returned NS1 function inh inactive, RE007 growth inh inactive, LmPK inhibitor inactive, SARS PLpro yeast inconclusive, TbPYK inhibitor inactive and Sm TGR inh inactive.
C=C1C(=O)O[C@H]2C[C@]3(C)C([C@@H](OC(=O)/C(C)=C/C)[C@H]12)[C@](C)(O)CC[C@H]3O (stereo partly drawn) was read as NS1 function inh inactive, RE007 growth inh inactive, LmPK inhibitor inactive, SARS PLpro yeast inactive, TbPYK inhibitor inactive and Sm TGR inh 14µM.
CO[C@@]1(NC(=O)C2SC(=C(C(N)=O)C(=O)O)S2)C(=O)N2C(C(=O)O)=C(CSc3nnnn3C)CS[C@@H]21 (stereo partly drawn) was read as RE007 growth inh inactive[18.4 µM], TbPYK inhibitor inactive and Sm TGR inh 40µM.
CCC(C)(C#CCN1CCCCC1)OCCC#N (stereo not drawn) was read as NS1 function inh inactive, RE007 growth inh inactive, LmPK inhibitor inactive, SARS PLpro yeast inactive, TbPYK inhibitor inactive and Sm TGR inh 40µM.
Screening CN1OC[C@@H]2COc3ccc4ccccc4c3[C@@H]21 returned RE007 growth inh inactive, LmPK inhibitor inactive, SARS PLpro yeast inactive, TbPYK inhibitor inactive and Sm TGR inh inactive.
